Only some compounds are listed: those with a hit (about 20% of all), similar ones and a draw of the others.
CHX counter – counter-screen for Shiga toxin inhibitors: cycloheximide protein synthesis inhibition. cell reporter, cycloheximide protein synthesis inhibition counterscreen. max response, %. actives 12% (n = 300,000); in the data active = max response mostly above about 13%, no sharp cut-off; inactive = mostly below about 14%; also: read at 38.3 µM for the half of the compounds with a filed dose; 0% is about no effect
HCMV inh – blocks human cytomegalovirus replication; actives 4.5% (n = 410,000); HFF cells, HCMV-luciferase reporter, 72 h; hits give low values; AID 1259415; activity change, negative = inhibition, % at 57.5 µM; in the data active = activity change below about -60%; inconclusive = no clear call, values can overlap the other calls; inactive = above about -39%; also: % is scaled to controls: 0 for no effect and ±100 for the full control effect
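Cell-based, HFFs, 1000 cells/well, 16 h 37C; cpds in DMSO + HCMV-luc, MOI 1 PFU/cell; 72 h 37C; OneGlo luminescence after 5 min RT; norm. to buffer vs Salinomycin 10uM.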
Pf growth 96h – P. falciparum growth inhibition at 96 hour, primary screen for plastid delayed-death inhibitors. P. falciparum luciferase reporter growth, 96 h. Potency, µM (series often up to 28.7 µM), for the others: at the highest dose activity change, negative = inhibition, most hits filed as inhibitors. actives 6.9% (n = 320,000). AID 504834; also: potency is read from the fitted curve at half-maximal effect; % is scaled to controls: 0 for no effect and ±100 for the full control effect
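Parasite growth measured via integrated firefly luciferase reporter in P. falciparum. Infected erythrocytes at 2% hematocrit, 0.05% parasitemia final were treated 96 hours at 37 C under 5% CO2, and luminescence was read.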
Shiga inhibitor – blocks Shiga toxin action in Vero cells. Vero cells, Shiga toxin protein synthesis inhibition reporter. actives 9.2% (n = 290,000). inhibition, % at 38.7 µM; in the data active = inhibition mostly above about 28%, no sharp cut-off; inactive = mostly below about 43%; also: 0% is about no effect
Pf growth 48h – P. falciparum growth inhibition at 48 hours (one generation). P. falciparum luciferase growth in erythrocytes, 48 h. Potency, µM (highest dose often 28.7 µM), inactives show at the top dose activity change, negative = inhibition, hits mostly inhibitors. actives 5.9% (n = 310,000); also: potency is read from the fitted curve at half-maximal effect; % is scaled to controls: 0 for no effect and ±100 for the full control effect
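Read-out is firefly luciferase luminescence from an integrated reporter in P. falciparum, so falling signal marks reduced parasite growth. Infected erythrocytes were at 2% hematocrit and 0.1% parasitemia (final) in Albumax-supplemented RPMI 1640.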
Active calls of the source: *; i = inactive; ? = inconclusive; nt = not tested or not shown; [ ] = remark or other dose. Unless noted, calls follow the shape of the dose curve; as a rule, active = well fitted inhibition curve with a large enough effect; inconclusive = small, poorly fitted or top-dose-only effect, or another doubt; inactive = no such curve, though single readings can be large or run the other way.

SMILES	CHX counter	HCMV inh	Pf growth 96h	Shiga inhibitor	Pf growth 48h
Cc1ccc(CCN2CC(C(=O)NC(C)C)CC2=O)cc1 (centres undefined)	-7	-61*	-9%	-7	5%[0.00184 µM]
Cn1c(=O)[nH]c(=O)c2c1nc1n2CCN1c1ccccc1	nt	10	nt	nt	nt
CN1C(=O)Cc2cc(S(=O)(=O)CCC(=O)N3CCN(c4cccc(Cl)c4)CC3)ccc21	nt	-29	nt	nt	nt
Nc1c(C(=O)c2ccc(F)cc2)oc2ccccc12	38*	11	102%	44*	108%
CC(C)Oc1ccc(C(=O)Nc2ccc(NC(=O)c3ccco3)c(Cl)c2)cc1	40*	nt	-12%	50*	-1%
Cc1ccc(S(=O)(=O)N2CCOCC2)cc1NC(=O)c1cc2ccccc2oc1=O	nt	-101*	nt	nt	nt
COC(=O)[C@]1(C)N[C@H](CN(C)C(=O)Nc2ccccc2)[C@@H]2C(=O)N(C)C(=O)[C@@H]21	nt	20	nt	nt	nt
CCCCn1c(O)c(C(C)=NCc2ccc(F)cc2)c(=O)[nH]c1=O	-6	-21	6.6µM*	-22	-14%
CCN(Cc1ccc(C#CCCO)cc1)CC1CCCN(CCc2cccc(OC)c2)C1 (centres undefined)	1	-18	2.1µM*	1	?
Cc1ccc(NC(=O)CNC(=O)c2ccco2)c(Cl)c1	25*	72	68%	47*	64%
Cc1ccc(-c2nnc(Nc3cccc(Cl)c3)c3ccccc23)cc1S(=O)(=O)N1CCCCC1	nt	-27	nt	nt	nt
Cc1ccc(NC(=S)NC2CC3CCC(C2)N3Cc2ccco2)c(C)c1 (centres undefined)	4	?	?	-12	7%
O=[N+]([O-])c1ccc(Cl)c(C[n+]2cccc3ccccc32)c1	-1	1	30%	-17	?
COc1ccc(Br)cc1CNC(=O)CN1C(=O)CCCc2ccccc21	nt	8	nt	nt	nt
CCOc1cc(/C=N/NC(=O)CN2CCCCC2)ccc1OCc1ccccc1	-2	3	36%	-4	40%
CN(Cc1ccccc1)C(=O)C1CCN(S(=O)(=O)c2cccc3nonc23)CC1	-2	-2	13µM*	-7	-9%
CC1=C(c2ccc(C)c(C)c2)S(=O)(=O)N(Cc2ccc(C(=O)NC(C)c3ccccc3)cc2)C1=O (centres undefined)	nt	1	nt	nt	nt
O=C(Nc1cc(S(=O)(=O)N2CCOCC2)ccc1N1CCCCC1)c1cc(-c2ccccn2)nc2ccccc12	-1	-13	?	-4	-27%
NC(=O)c1ccc(NC(=O)Cc2ccc(S(=O)(=O)N3CCCCC3)cc2)cc1	nt	-2	?	nt	?
CCc1nc2ccc(N3CCN(C)CC3)cc2nc1CC	25*	6	91%	40	145%
O=C(CSc1nnc(COc2ccccc2Cl)o1)NC(=O)NC1CCCC1	9	16	12µM*	-3	30%
Cc1cccc(NC(=O)c2nc[nH]c2C(=O)N[C@@H](C)CO)c1	nt	-37	nt	nt	nt
N#Cc1cc(Sc2ccccn2)c(Sc2ccccn2)cc1C#N	-3	19	34%	-10	9%
COc1cc2[nH]c(=S)nc(NCc3ccc(C)cc3)c2cc1OC	-2	?	13µM*	-10	?
Cc1nc(N2N=C(c3ccc(Cl)cc3)CC2c2ccco2)sc1C(=O)N(C)C (centres undefined)	27*	19	?	30	?
SMILES	CHX counter	HCMV inh	Pf growth 96h	Shiga inhibitor	Pf growth 48h
CCNC(=O)C1(C)CCN(C(=O)c2ccc(C)c(F)c2)C1 (centres undefined)	nt	15	nt	nt	nt
Cc1ccccc1C(=O)Nc1cccc(N)c1	18*	11	nt	31*	32%
COc1ccc(C(NC(=O)C2CCN(CCCOc3ccccc3)CC2)c2cccs2)cc1 (centres undefined)	nt	-103*	nt	nt	nt
COc1cccc(NC(=O)C(C)OC(=O)c2n[nH]c3ccccc23)c1 (centres undefined)	nt	-36	-40%	nt	?
O=C(CSc1nc2ccccc2n1-c1ccccc1)Nc1ncc(Cl)cc1Cl	-2	?	10µM*	-4	?
C=CCn1c(O)c(C(CC)=NCCc2ccccc2)c(=O)[nH]c1=O	-2	144	?	-18	nt
O=C(c1cc(-c2ccc(Br)cc2)nc2ccccc12)N1CCN(c2ccccc2O)CC1	nt	-16	5.9µM*	nt	5.9µM*
CC(C)Sc1nc2sc3c(c2c(=O)n1-c1ccccc1)CCCC3	nt	-29	nt	nt	nt
CC(=O)N1N=C(c2ccc(C)cc2)CC1c1ccco1 (centres undefined)	13*	23	?	35	49%
N#Cc1ccccc1S(=O)(=O)N1CCN(Cc2cc3c(cc2Br)OCCO3)CC1	nt	-24	nt	nt	nt
NC(=O)c1ccc(N=Cc2ccc([N+](=O)[O-])s2)cc1	1	-97*	-2%	23	-15%
COc1cccc(-n2cc(CNCc3c(C(=O)N(C)C)nc4ccc(Cl)cn34)cn2)c1	2	-1	?	11	8.3µM*
Cc1ccc2nc(-c3ccccc3F)c(Nc3ccc(Cl)cc3)n2c1	nt	-24	nt	nt	nt
COc1cc(C)ccc1N(CCCN1C(=O)c2cccc3cccc(c23)C1=O)C(=O)c1cccs1	-7	?	9.3µM*	-14	?
CCCCNC(=O)CN1C(=O)c2cccnc2Sc2ccccc21	nt	32	nt	nt	nt
Cc1ccc(CCNC(=O)C2CC(=O)N(CCc3ccc(C)cc3)C2)cc1 (centres undefined)	nt	-33	nt	nt	nt
C[N+]1(C)[C@@H]2CC(OC(=O)C(O)(c3cccs3)c3cccs3)C[C@H]1[C@@H]1O[C@@H]12 (some centres undefined)	nt	nt	2%	nt	?
O=C(Oc1cccc(Cl)c1)N1CCOCC1	-4	10	?	-7	2%
C=CCCC(=O)N1CCCC(C(=O)c2cccc(OC)c2)C1 (centres undefined)	21*	-24	?	12	5%
CN1C(=O)NC(c2cccc(O)c2)C(C(=O)c2cccs2)C1(O)C(F)(F)F (centres undefined)	57*	nt	171%	85*	-22%
COc1ccccc1OCCSc1ncnc2nc[nH]c12	-2	-21	12µM*	19	4%
Cc1cccc2c1NC(C)CC2C (centres undefined)	-2	-3	?	16	?
Cc1ccccc1-n1nnnc1Sc1nnnn1-c1ccccc1	-4	?	nt	-20	8.3µM*
O=C(COc1ccc2ccccc2c1)NNC(=O)c1ccccc1	-4	-3	37%	-5	38%
O=S(=O)(Nc1ccc(C(O)(C(F)(F)F)C(F)(F)F)cc1)c1cccc2cccnc12	nt	-12	nt	nt	nt
SMILES	CHX counter	HCMV inh	Pf growth 96h	Shiga inhibitor	Pf growth 48h
CCOC(=O)/C(C#N)=C/Nc1cc(C(=O)OCC)cc2c(OC)c(OC)ccc12	-2	-9	42%	2	?
COc1ccc2[nH]c3c(N4CCN(Cc5ccc6c(c5)OCO6)CC4)ncnc3c2c1	-8	-26	5.9µM*	-34	4.1µM*
CCc1cc(-c2nnn(-c3cc(C(C)C)ccc3C)c2CC)ccc1-c1cn(CCc2c[nH]c3ccccc23)nn1	nt	-32	nt	nt	nt
COC(=O)C(c1ccccc1)(c1cn(Cc2ccccc2)c2ccccc12)C(Nc1ccccc1)c1ccccc1 (centres undefined)	nt	-21	nt	nt	nt
CN(C(=O)C1CCN(S(=O)(=O)c2cccc3nonc23)CC1)C1CCCCC1	-7	12	?	1	-8%
COc1cc(/C=N/NC(=O)c2ccccc2O)ccc1OC(=O)CC1SC(=O)NC1=O (centres undefined)	30*	4	-12%	58*	19%

Bioassay records (PubChem)
